# Source: PubChem BioAssay AID588742 (Southern Research Specialized Biocontainment Screening …, 2011)
# About 410 (23%) of roughly 1,800 compounds were called active. No rule for the calls is given here. The list is a sample of the results. Results with a measured potency or affinity are listed apart.
# Assay: viability of Vero cells under compound – cytotoxicity control for flavivirus capping enzyme inhibitors (AID 588742)
# Details: cytotoxicity counter-screen; series mostly up to 40 µM
row,SMILES,outcome
1,N#Cc1c(SC(C(=O)O)c2ccccc2)nc2c(c1-c1cccs1)CCCC2 (stereo not given),inactive
2,CC1=NN(c2nc(-c3ccccc3)cs2)C(=O)C1,inactive
3,COc1cc(/C=C(\C#N)C(=O)Nc2ccccc2C(=O)O)cc(Cl)c1OC,inactive
4,COc1ccc2nc3cccc(OC)c3nc2c1,inactive
5,COc1ccc2nc3ccccc3nc2c1N,inactive
6,COc1cc(N=c2ssnc2Cl)c(OC)cc1Cl,inactive
7,O=C(O)/C(CC(=O)c1ccc(Cl)cc1)=N/Nc1ccc([N+](=O)[O-])cc1[N+](=O)[O-],inactive
8,O=C(c1ccc(NC(=O)C(c2ccccc2)c2ccccc2)cc1)c1ccc(C(=O)O)c(C(=O)O)c1,inactive
9,CC1=NN(c2ccccc2)C(=O)/C1=C/c1cccs1,inactive
10,COc1ccccc1/C=C1/C(=O)N(c2ccccc2)N=C1C,inactive
11,CC(=O)CSc1nsc(SCC(C)=O)c1C#N,inactive
12,C=CCOc1ccccc1OCC(O)CNC(C)C (stereo not given),inactive
13,O=C(CN1C(=O)/C(=C2/SC(=S)N(CCS(=O)(=O)O)C2=O)c2ccccc21)Nc1cccc(C(F)(F)F)c1,inactive
14,O=[N+]([O-])c1cc(-c2ccccc2)cc([N+](=O)[O-])c1O,inactive
15,Cc1oc2cc([N+](=O)[O-])c(O)c([N+](=O)[O-])c2c1C(=O)c1ccc(Br)cc1,inactive
16,CC(CNC(=O)CN1C(=O)COc2ccc(S(=O)(=O)N3CCCCC3)cc21)c1ccccc1 (stereo not given),inactive
17,COc1ccc(-c2ccc(CCC(=O)O)o2)cc1,inactive
18,COC(=O)CCC(=O)OC1(C)C(=O)C2=CN(C3CCCC3)C(c3ccc(OC)cc3)=CC2=C(Br)C1=O (stereo not given),inactive
19,Cc1ccc(C(=O)/C=C/C(=O)O)cc1,inactive
20,O=C(O)/C=C/C(=O)c1ccc(O)cc1,inactive
21,O=C(O)c1[nH]c2ccccc2c1C(c1cc(Br)ccc1O)c1c(C(=O)O)[nH]c2ccccc12,inactive
22,Cc1ccc(NCc2cccnc2)c(Br)c1,inactive
23,O=C(CC(Nc1cccc(Cl)c1Cl)C(=O)O)c1ccccc1 (stereo not given),inactive
24,COc1ccc(C(C2C(=O)CC(C)(C)CC2=O)C2C(=O)CC(C)(C)CC2=O)cc1,inactive
25,CCOC(=O)c1c(C)oc2c1c(CN1CCN(C(=O)OCC)CC1)c(O)c1ccccc12,inactive

row,SMILES,outcome
1,O=C(O)CN1C(=O)C=CC1=O,inactive
2,CCOC(=O)c1c(NC(=O)C2C3C=CC(C3)C2C(=O)O)sc2c1CCC(CC)C2 (stereo not given),inactive
3,Cc1ccc(/C=C2\SC(=S)N(C(Cc3ccccc3)C(=O)O)C2=O)cc1 (stereo not given),inactive
4,CCOC(=O)C1=C(C)NC2=C(C(=O)C(C(=O)OCC)C(c3ccco3)C2)C1c1ccccn1 (stereo not given),inactive
5,Cc1ccc(C(=O)N/N=C/c2ccc(-c3ccc(Br)cc3[N+](=O)[O-])o2)o1,inactive
6,C=CCOc1ccc(/C=C2\SC(=S)N(C(C(=O)O)c3ccccc3)C2=O)cc1 (stereo not given),inactive
7,C=CCn1c(=S)[nH]c2scc(-c3ccco3)c2c1=O,inactive
8,Cc1ccc(Cn2c(=S)[nH]c3ccc(N4CCOCC4)cc3c2=O)o1,inactive
9,O=C(O)COc1ccccc1C=NNc1ccc([N+](=O)[O-])cc1S(=O)(=O)Nc1ccc(Cl)cc1,inactive
10,Cc1ccc(NC(=S)NNc2ccc([N+](=O)[O-])cc2S(=O)(=O)Nc2ccccc2C(=O)O)cc1C,inactive
11,CC(C)COCC(O)CCC(=O)NNC(=S)Nc1ccccc1 (stereo not given),inactive
12,Cc1ccc2ccc(C#N)cc2c1O,inactive
13,COc1ccccc1-c1cc(C(=O)Nc2sc3c(c2C#N)CCC(C)C3)c2ccccc2n1 (stereo not given),inactive
14,COc1cc(C(c2c(C(=O)O)[nH]c3ccccc23)c2c(C(=O)O)[nH]c3ccccc23)ccc1OCc1ccccc1,inactive
15,COc1cc(/C=C2\C(=N)N3N=C(N4CCOCC4)SC3=NC2=O)ccc1OC(=O)c1ccccc1,inactive
16,Cc1cccc(N2C(=O)C(Cl)=C(N3CCOCC3)C2=O)c1,inactive
17,COc1ccc(C2C=C(c3ccc(Br)cc3)Nc3nc(N4C(=O)CCC4=O)nn32)cc1 (stereo not given),inactive
18,Cc1ccc(C)c(S(=O)(=O)Nc2ccc(O)c3ccccc23)c1,inactive
19,Cc1ccc(S(=O)(=O)Nc2ccc3ccccc3c2[N+](=O)[O-])cc1,inactive
20,O=C(O)c1ccc(N/N=C/c2cn(Cc3ccccc3F)c3ccccc23)cc1,inactive
21,CC(/C=C1\SC(=S)N(NS(=O)(=O)c2ccc(C)cc2)C1=O)=C\c1ccccc1,inactive
22,Cc1cc([N+](=O)[O-])c(C)cc1-c1ccc(/C=N/NC(=O)c2cccnc2)o1,inactive
23,Cc1nc2ccc(NC(=O)c3cc([N+](=O)[O-])cc([N+](=O)[O-])c3Cl)cc2s1,inactive
24,CN(C)c1c([N+](=O)[O-])cc(N2C(=O)C=CC2=O)cc1[N+](=O)[O-],inactive
25,CCOc1ccc(/C=C2\SC(=S)N(NS(=O)(=O)c3ccccc3)C2=O)cc1OC,inactive

row,SMILES,outcome
1,O=C(CCN1C(=O)S/C(=C/c2ccccc2)C1=O)Nc1ccc(O)c(C(=O)O)c1,inactive
2,COc1ccc(OC)c(-n2c(-c3ccc(O)cc3O)n[nH]c2=S)c1,inactive
3,COC(=O)c1sc(-c2ccc(C(C)(C)C)cc2)cc1NC(=O)c1ccccc1C(=O)O,inactive
4,Cc1sc(NC(=O)C2CCCCC2C(=O)O)c(C(N)=O)c1-c1ccc(C(C)(C)C)cc1 (stereo not given),inactive
5,Cc1sc(NC(=O)C2CCCCC2C(=O)O)c(C(N)=O)c1-c1ccc(C(C)C)cc1 (stereo not given),inactive
6,O=C(O)CN1C(=O)/C(=C\c2cc(Br)ccc2OCc2ccccc2Cl)SC1=S,inactive
7,Oc1cc(CNCc2ccccc2)c(O)cc1CNCc1ccccc1,inactive
8,O=C(O)CN1C(=O)/C(=C\c2cccc(OCc3ccc(Cl)cc3)c2)SC1=S,inactive
9,O=[N+]([O-])c1ccc(N/N=C2/CCCCC2c2ccccn2)c([N+](=O)[O-])c1 (stereo not given),inactive
10,CCCc1nc2nc(C)c(NS(=O)(=O)c3ccc(C4CCCCC4)cc3)c(=O)n2[nH]1,inactive
11,COc1ccc(Cl)cc1/C=C1/C(=O)ON=C1C,inactive
12,COc1ccc(OC)c(N2C(=O)C(Cl)=C(N3CCOCC3)C2=O)c1,inactive
13,CN1c2ccccc2C(C)(C)C12C=Nc1c(ccc3ccccc13)O2 (stereo not given),inactive
14,O=C(COC(=O)c1ccc(NS(=O)(=O)c2cccs2)cc1O)NC1CCCCC1,inactive
15,O=C1CCCc2cc(S(=O)(=O)N3CCC(C(=O)NCc4ccccc4)CC3)ccc2N1,inactive
16,COC/C=C/C1=CC2=CC(=O)C(C)(OC(=O)c3cnc4ccccc4n3)C(=O)C2=CN1C1CC1 (stereo not given),inactive
17,C=CCN1C=C2C(=O)C(C)(OC(=O)c3cnc4ccccc4n3)C(=O)C=C2C=C1/C=C/COC (stereo not given),inactive
18,CCc1ccccc1N1C(=O)C(Cl)=C(N2CCOCC2)C1=O,inactive
19,Cc1ccccc1N1C(=O)C(Cl)=C(N2CCOCC2)C1=O,inactive
20,Cc1ccc(Nc2cc(C)c(O)c(C)c2)cc1,inactive
21,Cc1ccc(S(=O)(=O)Nc2nc3ccccc3nc2NCc2ccco2)cc1,inactive
22,CC(C)C[C@H]1CN=C(Nc2ccccc2)N1CC(C)C,inactive
23,Cc1ccc(OCC(=O)c2ccc(Cl)s2)c([N+](=O)[O-])n1,inactive
24,CCOc1ccc2c(c1)C(C)=CC(C)(C)N2C(=O)Nc1ccccc1,inactive
25,O=c1[nH]c(/C=C/c2cccc([N+](=O)[O-])c2)c([N+](=O)[O-])c(=O)[nH]1,inactive

row,SMILES,outcome
1,CN1C(=O)/C(=C/c2cccc([N+](=O)[O-])c2)C(=O)N1c1ccccc1,inactive
2,Cc1cc(C)cc(NC(=S)N(Cc2ccc(Cl)cc2)Cc2ccc(C(=O)O)cc2)c1,inactive
3,CSC1=C(C#N)C(=O)NC(c2ccccc2O)S1 (stereo not given),inactive
4,Cc1ccc(OCc2ccc(C(=O)Nc3nccs3)o2)cc1C,inactive
5,CCn1c(C)[n+](CCCS(=O)(=O)[O-])c2cc(Cl)c(Cl)cc21,inactive
6,O=S(=O)(O)c1cccc2cccc(Nc3ccccc3)c12,inactive
7,COc1ccc(/C=C2/SC(=S)N(NS(=O)(=O)c3ccc(C)cc3)C2=O)cc1,inactive
8,CCC(COC)Oc1cc(NCc2ccccc2)c2ncn(C(C)C)c2c1 (stereo not given),inactive
9,CCCCC1=CC2=C(c3ccco3)C(=O)C(C)(OC(=O)c3ccc(OC)cc3)C(=O)C2=CN1CC1CC1 (stereo not given),inactive
10,Cc1[nH]n(-c2ccccc2)c(=O)c1C(c1cccc([N+](=O)[O-])c1)c1c(C)[nH]n(-c2ccccc2)c1=O,inactive
11,O=c1nc(/C=C/c2cc([N+](=O)[O-])ccc2Cl)cc(C(F)(F)F)[nH]1,inactive
12,Cc1cc(SCC(=O)c2cccc([N+](=O)[O-])c2)nc(=O)[nH]1,inactive
13,Cc1ccc(S(=O)(=O)NN2C(=O)/C(=C/c3cccs3)SC2=S)cc1,inactive
14,CC1=NN(c2ccccc2)C(=O)C1=Cc1ccccc1,inactive
15,COc1cc(NC(=O)c2ccco2)c(OC)cc1NC(=O)CCC(=O)Nc1cc(C)ccc1C,inactive
16,COc1cc(/C=C2/SC(=S)N(CC(=O)O)C2=O)ccc1OCC(=O)Nc1ccc(C)c(C)c1,inactive
17,CCOC(=O)/C(=C\c1cn(C)c2ccccc12)[N+](=O)[O-],inactive
18,CCOc1cc(/C=C2\C(=O)ON=C2c2ccccc2)ccc1OC,inactive
19,O=C1C(Cl)=C(N2CCOCC2)C(=O)N1c1ccccc1,inactive
20,Cc1cc(NS(=O)(=O)c2ccc(Nc3nc(-c4sc(N)nc4C)cs3)cc2)no1,inactive
21,CCc1sc(C(C2C(=O)CC(C)(C)CC2=O)C2C(=O)CC(C)(C)CC2=O)cc1[N+](=O)[O-],inactive
22,Cc1ccc(CNC(=O)CSc2n[nH]c(N)n2)cc1,inactive
23,CCCCC(NC(=O)Cc1c(C)c2cc3c(-c4ccccc4)coc3c(C)c2oc1=O)C(=O)O (stereo not given),inactive
24,Oc1ccc(N=Nc2ccccc2-c2nn[nH]n2)c(O)c1,inactive
25,CC(C)OP(=O)(OC(C)C)C1(NS(=O)(=O)c2ccc(Cl)cc2)C=C(Cl)C(=O)C(Cl)=C1,inactive
